Screens (PubChem BioAssay)
This excerpt belongs to a sample that is enriched for hits.
Pf Dd2 inh = Plasmodium falciparum Dd2 growth inhibition; P. falciparum Dd2 growth, SYBR Green, 72 h; Potency, µM (series often up to 28.9 µM), for inactives: top-dose activity, negative = inhibition, most hits filed as inhibitors; hit rate 4.3% among 120,000; active = well fitted inhibition curve with a large enough effect;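 note: plate controls were DMSO vehicle for no effect and reference drug for full effect; nearly all actives have a fitted effect of over 65% in size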
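Readout: SYBR Green fluorescence, 485 nm excitation, 535 nm emission, after ~16 h lysis at 37C. Before that, Dd2-infected red cells (2.5% hematocrit) grew 72 h with compound, 29 uM top final concentration.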
* hit, by the source's call; i = inactive; [ ] = another dose, or the depositor's remark. Potency is the fitted concentration of half-maximal effect.

SMILES	Pf Dd2 inh
O=C(Nc1ccc2nc(SCC(=O)N3CCOCC3)sc2c1)c1cccc(Br)c1	-5.6%
COc1ccc(-c2ccnc3nc(-c4ccccc4OC)nn23)c(F)c1	-20.2%
Cc1ccc(C(=O)N2CCC(c3nn(C)c4c3COCC4)CC2)cn1	5.0%[5.79 µM]
Cc1ccc(CN2CCSc3ccc(C(=O)NCc4ccc(OC(C)C)cc4)cc32)cc1	-23.6%
Cc1ccc(CN2CC[C@@](C)(O)[C@H](N3CCCC3)C2)o1	8.8%[5.79 µM]
COc1cccc(NC(=O)Nc2cc(-c3cn4cccnc4n3)ccc2OC)c1	i
COc1ccc(-c2nc(C)nc3c2CCN(C(=O)c2ccc4c(c2)OCO4)CC3)cc1	i
Fc1ccc2c(c1)nc1n2[C@@H](CNCc2cnc3ccccc3c2)COC1	i
CCN(CC)CCNC(=O)c1cn(CCOC)c(=O)c2c1c1ccccc1n2C	10µM*
Cn1c(=O)c2c(nc(SCC(=O)Nc3ccc(OC(F)(F)F)cc3)n2Cc2cccc(C(F)(F)F)c2)n(C)c1=O	11.2µM*
Cc1ncsc1CN1CCCC(C(=O)NCc2ccccc2)CCNC(=O)CC1 (configuration not stated)	-11.3%
COc1ccc(CN2C=C(C(=O)OCc3noc(C)n3)C(C)=NS2(=O)=O)cc1	13.7%
Cc1nc(C2(C)CCN(S(=O)(=O)c3c(C)noc3C)CC2)no1	-7.7%
CCCn1c(C)cnc1C1CCN(C(=O)C2CC2)C1 (configuration not stated)	0.1%
CCC(=O)N1CCc2cc(Br)cc(S(=O)(=O)N3CCC(C(=O)N(CC)CC)CC3)c21	10µM*
Cc1c(-c2ccc(F)cc2)[nH]c2ccc(CNC(=O)c3cnn(C)c3)cc12	-18.7%
COc1ccc(-c2noc([C@@H]3CCCN3C(=O)c3ccc(OC)c(OC)c3)n2)cc1	i
Cc1cc(CN2CCC(c3nnc(CN4CCCC4)n3C3CC3)CC2)on1	-15.3%
CC(C)C(=O)N1CCN(c2nc3c(s2)CC(C(=O)Nc2ccc(Cl)cc2)CC3)CC1 (configuration not stated)	i
CN(C)c1nc2c(c(=O)[nH]1)CCN(Cc1ccc(Br)cc1)CC2	2µM*
O=C1c2cc(N3CCOCC3)nc(-c3cccc(F)c3)c2CN1CC1CC1	i
CC(C)C1CN(C(=O)CN2CCCCC2=O)CCCN1Cc1ccc(F)cc1 (configuration not stated)	-9.6%
COCCN1C(=O)c2ccccc2C(C(=O)Nc2nc3ccccc3s2)C12CCCC2 (configuration not stated)	6.31µM*
CC(C)(O)CN[C@H]1[C@H](O)[C@H](O)C[C@@H]1c1ccccc1	13.9%[44.1 µM]
Cc1ccc(N2C(=O)CSC23C(=O)N(CC(=O)Nc2ccc(C(C)C)cc2)c2ccccc23)cc1C (configuration not stated)	12.6µM*
SMILES	Pf Dd2 inh
CCN1CCCCC12Cc1ccccc1CN(C(=O)CCCN(C)C)C2 (configuration not stated)	-9.1%
Cc1cc(C)cc(NC(=O)CSc2nc3c([nH]c4ccccc43)c(=O)n2-c2ccc(F)cc2)c1	10µM*
CC(C)C(=O)N1CCC(n2c(=O)[nH]c3ccccc32)CC1	-1.0%[44.1 µM]
Cc1ccccc1NC(=O)Cn1c(-c2cccc(Cl)c2)nc(C)c(CCO)c1=O	i
O=C(c1ccccn1)N1CCC(N2Cc3ccccc3C2=O)CC1	23.2%
C[C@H](NC(=O)C[C@@H]1c2nc(NC(=O)c3ccc(F)cc3)sc2C[C@@H]2[C@](C)(CO)[C@H](O)CC[C@]21C)c1ccccc1	2.51µM*
COc1ncccc1-c1cc(-c2c(C)noc2C)cc2c1C(=O)N(C)C2=O	i
C=C(C)CN(CC)Cc1ccc(=O)n(CCOC)c1	0.9%
Cc1cc(=O)n(CC(=O)N2C[C@@H](C(=O)O)[C@H](C3CC3)C2)nc1C	-3.4%
C#CCNC(=O)c1cc(-c2cnccc2Cl)c2cccn2n1	8.2%
CC(C)n1c(CNC(=O)Cn2nc3c(cc2=O)CCCC3)nc2ccccc21	-12.2%
COCc1nnc(NC(=O)C2c3ccccc3C(=O)N(CC(C)C)C23CCCCC3)s1 (configuration not stated)	3.55µM*
Cc1ccc2nc(N(Cc3cccnc3)C(=O)CCS(=O)(=O)c3ccccc3)sc2c1	i
Cc1noc([C@@H]2CN(C(=O)c3ccc(C(C)C)cc3)C[C@H]2CO)n1	-0.4%
CC(C)c1cc(C(=O)N2CCC3(CC2)Nc2ccccc2NC3=O)n[nH]1	2.7%
CC1=NOC2(CCN(C(=O)c3ccc(C)cc3)C2)C1 (configuration not stated)	9.7%[44.1 µM]
Cc1nnc(-c2cc(-c3cccnc3)ccn2)n1C1CCCCC1	i
OC[C@@H]1CN(Cc2ccco2)C[C@H]1c1ccccn1	i
Cn1cc(CN2CCOc3cc([S+](=O)([O-])Nc4cccnc4)ccc3C2)cn1	-14.0%[44.1 µM]
COc1ccc(N2CCN(C(=O)c3ccc(N4CC5CC(C4)[C@H]4CCCC(=O)N4C5)nc3)CC2)cc1 (some centres not stated)	-13.4%
Cn1nc2n(c1=O)CCN(C1CCOCC1)CC2	-4.2%
Cc1cc(Cl)ccc1S(=O)(=O)N1CCCC1c1nncn1Cc1ccncc1 (configuration not stated)	-14.1%
CCOC(=O)C1CCN(C(=O)C2CCN(C3=NS(=O)(=O)C(c4ccc(C)cc4)=C3CC)CC2)CC1	11.2µM*
CCCn1c(C)cnc1C1CCN(S(=O)(=O)c2cc(OC)ccc2OC)C1 (configuration not stated)	3.55µM*
COc1cccc(OCc2nc(C(=O)N3CC4C[C@@H]5CC3C[C@H](C4)C5)co2)c1	10µM*
SMILES	Pf Dd2 inh
Cc1cc(CN(C)C(=O)CC(c2ccccc2)c2ccccc2C)n[nH]1 (configuration not stated)	-10.5%
CCCN(CC1CCOC1)C(=O)Nc1ccc(Cl)cc1C (configuration not stated)	i[5.79 µM]
CCn1cc(CN2CCC3(CCC3OC)CC2)cn1 (configuration not stated)	-24.4%
O=C(c1ccc2[nH]ccc2c1)N1CCC2(CC1)Nc1ccccc1NC2=O	-7.2%
c1nc(N2CCOCC2)c2c3c(sc2n1)CN(CC1CCCCC1)CC3	2.82µM*
CNC(=O)c1cccc(-c2cnc(Nc3cccc(C(F)(F)F)c3)c3c2CCO3)c1	i
Cc1ccc(C(=O)NC(C(=O)N2CCCC2)C2CCN(C(=O)CCc3ccccc3)CC2)cc1 (configuration not stated)	i
CN(C1CCCCC1)S(=O)(=O)c1ccc2c(c1)c(=O)c(C(=O)N1CCN(c3ccccc3F)CC1)cn2C	0.891µM*
Cc1ccc(C)c(-n2cc(CN(C)CCO)c(-c3ccccc3)n2)c1	-17.8%
O=C(Nc1cc(Cl)ccc1Cl)c1cc2nc(-c3ccc4c(c3)OCO4)cc(C(F)(F)F)n2n1	37.7%
CC(C)NC(=O)C[C@@H]1C[C@H]2O[C@H](CNC(=O)NC3CCC3)[C@@H](O)[C@H]2O1	-25.0%[44.1 µM]
